Inhibition data for one molecule are collected here from PubChem BioAssay AID1520 (The Scripps Research Institute Molecular Screening Center, 2009).

The assay in a line: growth loss in parental Ba/F3 cells – cell-based, murine pro-B, CellTiter-Glo luminescence, counter-screen for JAK2V617F inhibitor project (AID 1520).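 Further: plate controls were DMSO-treated cells for no effect and JAK Inhibitor I control wells for full effect.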 Particulars: Ba/F3 parental viability, at 5.6 µM, active compounds read high.

This is one part of the list. The source made the active and inactive calls.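 How the source made its calls: active means cell growth inhibition above the hit limit set in the earlier mutant JAK2 cell screen (cut at about 27% in these data); inactive means the rest.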

Regarding `CN(C)CC1Oc2ccccc2OC1(O)c1ccccc1` (stereo unspecified), the inhibition was 34.6% (active).
